Experimental findings from PubChem BioAssay (Tox21) are described below.

The target of assay [1] is Nuclear receptor subfamily 1 group I member 2 (Homo sapiens) (UniProt O75469). The assay can be described thus: Human pregnane X receptor (PXR) small molecule agonists, qHTS assay (AID 1346982). Note: nearly all actives have a fitted effect of over 35% in size. A digest of the protocol:
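Agonist mode: luminescence from ONE-Glo after 24 h compound exposure at 37C in HepG2 cells carrying hPXR-responsive CYP3A4 luciferase, plated in charcoal-stripped serum medium 5 h beforehand.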
A general note: Quantitative high-throughput screening tests each substance at several concentrations.

Assay [2] deals with Cytochrome P450 2D6 (Homo sapiens) (UniProt P10635). As to the kind of experiment: Cytochrome P450 Family 2 Subfamily D Member 6 (CYP2D6) small molecule antagonists: luciferase reporter qHTS assay (AID 1671196). Note: nearly all actives have a fitted effect of over 50% in size. The procedure, abridged:
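CYP2D6 activity was followed as luminescence from its luciferin product after a 1 h NADPH-driven reaction at room temperature. Enzyme-substrate mix and compound were pre-incubated for 10 min, and the signal was read 20 min after adding detection reagent.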
A general note: In a reporter assay the amount or activity of a reporter protein is the signal.

Assay [3] deals with Cytochrome P450 2C19 (Homo sapiens) (UniProt P33261). The assay can be described thus: Cytochrome P450 Family 2 Subfamily C Member 19 (CYP2C19) small molecule antagonists: luciferase reporter qHTS assay (AID 1671197). Note: nearly all actives have a fitted effect of over 65% in size. A digest of the protocol: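 Compounds were tested on CYP2C19 activity via proluciferin conversion to luciferin. The 37C, 1 h reaction followed NADPH addition; detection reagent stopped it.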
Cytochrome P450 2C19 (Homo sapiens), sequence (P33261 whole entry, looked up): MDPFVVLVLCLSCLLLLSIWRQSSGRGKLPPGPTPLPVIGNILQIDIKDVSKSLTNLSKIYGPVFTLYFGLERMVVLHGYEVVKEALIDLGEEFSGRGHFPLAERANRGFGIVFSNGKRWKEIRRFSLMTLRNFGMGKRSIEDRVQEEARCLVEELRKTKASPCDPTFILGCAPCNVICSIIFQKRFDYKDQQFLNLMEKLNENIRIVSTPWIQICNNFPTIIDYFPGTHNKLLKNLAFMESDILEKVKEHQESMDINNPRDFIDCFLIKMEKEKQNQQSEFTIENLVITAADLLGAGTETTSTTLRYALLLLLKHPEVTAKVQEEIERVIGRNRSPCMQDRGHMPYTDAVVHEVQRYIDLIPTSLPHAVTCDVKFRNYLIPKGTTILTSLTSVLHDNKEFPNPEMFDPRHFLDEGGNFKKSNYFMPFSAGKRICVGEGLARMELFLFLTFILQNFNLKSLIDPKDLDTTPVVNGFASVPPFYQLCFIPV

The target in assay [4] is Voltage-gated inwardly rectifying potassium channel KCNH2 (Homo sapiens) (UniProt Q12809). As to the kind of experiment: Human Ether-a-go-go-Related Gene (hERG) channel small molecule antagonists: fluorescence cell-based qHTS assay (AID 1671200). Note: nearly all actives have a fitted effect of over 50% in size. The procedure, abridged:
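Fluorescence at 540 nm emission (480 nm excitation) was recorded kinetically for 2 min at 1-second intervals once the thallium-containing stimulus reached cells previously loaded with FluxOR II dye.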
In general terms: Block of hERG is tested as a sign of cardiac risk.

The target in assay [5] is Cytochrome P450 3A4 (Homo sapiens) (UniProt P08684). As to the kind of experiment: Cytochrome P450 Family 3 Subfamily A Member 4 (CYP3A4) small molecule antagonists: luciferase reporter qHTS assay (AID 1671201). Note: nearly all actives have a fitted effect of over 50% in size. The procedure, abridged: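 qHTS, 1536-well. CYP3A4 + proluciferin substrate, cpd 10 min RT → NADPH regen 1 h RT → detection reagent 20 min → luminescence (RLU). Ketoconazole positive control.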
Cytochrome P450 3A4 (Homo sapiens), sequence (P08684 whole entry, looked up): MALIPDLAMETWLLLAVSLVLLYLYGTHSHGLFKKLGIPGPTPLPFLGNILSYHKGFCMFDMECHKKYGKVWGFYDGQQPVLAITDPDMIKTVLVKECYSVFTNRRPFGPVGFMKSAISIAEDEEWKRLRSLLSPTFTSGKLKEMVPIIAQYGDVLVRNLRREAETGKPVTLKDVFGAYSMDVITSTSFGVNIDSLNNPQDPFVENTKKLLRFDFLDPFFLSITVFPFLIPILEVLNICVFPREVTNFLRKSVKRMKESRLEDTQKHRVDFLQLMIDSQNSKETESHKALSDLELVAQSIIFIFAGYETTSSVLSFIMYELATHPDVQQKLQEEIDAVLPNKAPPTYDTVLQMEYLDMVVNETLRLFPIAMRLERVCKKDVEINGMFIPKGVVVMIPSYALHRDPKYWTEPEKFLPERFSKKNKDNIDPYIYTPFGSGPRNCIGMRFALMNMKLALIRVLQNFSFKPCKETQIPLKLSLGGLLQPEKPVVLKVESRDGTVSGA

Assay [6] concerns the target Cytochrome P450 2C9 (Homo sapiens) (UniProt P11712). The assay can be described thus: Cytochrome P450 Family 2 Subfamily C Member 9 (CYP2C9) small molecule antagonists: luciferase reporter qHTS assay (AID 1671198). Note: nearly all actives have a fitted effect of over 50% in size. A digest of the protocol:
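Enzyme-substrate mix preincubated with compound 10 min at room temperature; reaction started with NADPH regeneration solution, 1 h 37C. Luminescent luciferin product read after 20 min detection reagent.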

Assay [7] concerns the target Cytochrome P450 1A2 (Homo sapiens) (UniProt P05177). The assay can be described thus: Cytochrome P450 Family 1 Subfamily A Member 2 (CYP1A2) small molecule antagonists: luciferase reporter qHTS assay (AID 1671199). Note: nearly all actives have a fitted effect of over 50% in size. A digest of the protocol: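 Luminescence from luciferin formed by CYP1A2 from a proluciferin substrate, read 20 min after detection reagent. Compound was pre-incubated 10 min with enzyme-substrate, and reaction started with NADPH regeneration solution for 1 h at room temperature; furafylline control.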

Inconclusive results are not listed. Unmarked numbers belong to inactive results. Calls of active or inactive are those of the source. Calls come from the whole dose curve; as a rule, active = well fitted curve in the direction sought with a large enough effect in the repeat runs; inconclusive = weak or mixed curves; inactive = no such curve, though single readings can be large; an effect the other way counts as inactive or inconclusive.
Potency is the fitted concentration of half-maximal effect.

Voltage-gated inwardly rectifying potassium channel KCNH2 (Homo sapiens), sequence (Q12809 whole entry, looked up): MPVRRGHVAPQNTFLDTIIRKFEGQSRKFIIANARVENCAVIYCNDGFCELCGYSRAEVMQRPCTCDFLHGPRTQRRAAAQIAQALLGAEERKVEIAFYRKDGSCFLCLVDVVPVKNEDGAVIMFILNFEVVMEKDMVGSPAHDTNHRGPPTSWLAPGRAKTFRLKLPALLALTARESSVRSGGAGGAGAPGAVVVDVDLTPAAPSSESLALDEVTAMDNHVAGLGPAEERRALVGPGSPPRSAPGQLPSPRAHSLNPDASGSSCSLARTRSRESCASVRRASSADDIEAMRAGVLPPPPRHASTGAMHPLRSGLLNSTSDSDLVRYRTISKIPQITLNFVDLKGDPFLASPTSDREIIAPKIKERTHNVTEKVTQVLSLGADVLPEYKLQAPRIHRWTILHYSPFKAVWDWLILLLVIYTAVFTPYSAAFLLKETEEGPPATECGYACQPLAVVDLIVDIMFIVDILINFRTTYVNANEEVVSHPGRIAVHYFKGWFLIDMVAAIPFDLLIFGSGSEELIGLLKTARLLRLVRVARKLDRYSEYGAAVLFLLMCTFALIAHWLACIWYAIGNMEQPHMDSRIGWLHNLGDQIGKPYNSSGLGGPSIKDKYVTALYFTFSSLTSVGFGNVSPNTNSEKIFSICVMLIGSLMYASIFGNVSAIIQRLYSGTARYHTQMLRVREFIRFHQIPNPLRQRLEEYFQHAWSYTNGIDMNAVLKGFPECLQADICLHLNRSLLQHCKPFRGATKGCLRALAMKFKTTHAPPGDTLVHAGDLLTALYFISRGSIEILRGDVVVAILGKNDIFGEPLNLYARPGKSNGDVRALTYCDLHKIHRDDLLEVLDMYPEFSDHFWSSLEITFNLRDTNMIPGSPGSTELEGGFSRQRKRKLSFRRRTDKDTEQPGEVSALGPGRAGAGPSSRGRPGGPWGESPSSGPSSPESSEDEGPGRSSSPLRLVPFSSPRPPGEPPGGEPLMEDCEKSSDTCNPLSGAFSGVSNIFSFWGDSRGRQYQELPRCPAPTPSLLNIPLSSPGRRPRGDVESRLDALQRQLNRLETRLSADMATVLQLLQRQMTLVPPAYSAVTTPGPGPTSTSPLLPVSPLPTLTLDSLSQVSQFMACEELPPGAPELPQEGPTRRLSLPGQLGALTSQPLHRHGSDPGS
Nuclear receptor subfamily 1 group I member 2 (Homo sapiens), sequence (O75469 whole entry, looked up): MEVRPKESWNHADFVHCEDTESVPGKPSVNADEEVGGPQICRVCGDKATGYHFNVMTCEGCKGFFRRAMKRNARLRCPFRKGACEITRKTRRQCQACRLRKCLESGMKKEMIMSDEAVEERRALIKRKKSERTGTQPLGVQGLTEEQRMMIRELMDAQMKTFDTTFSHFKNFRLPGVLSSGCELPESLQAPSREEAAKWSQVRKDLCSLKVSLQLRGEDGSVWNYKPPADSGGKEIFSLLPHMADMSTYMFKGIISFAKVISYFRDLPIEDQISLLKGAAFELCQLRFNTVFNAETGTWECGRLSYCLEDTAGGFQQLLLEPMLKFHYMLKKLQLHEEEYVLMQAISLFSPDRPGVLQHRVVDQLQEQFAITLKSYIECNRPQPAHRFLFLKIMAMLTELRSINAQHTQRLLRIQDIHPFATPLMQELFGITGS
Cytochrome P450 2D6 (Homo sapiens), sequence (P10635 whole entry, looked up): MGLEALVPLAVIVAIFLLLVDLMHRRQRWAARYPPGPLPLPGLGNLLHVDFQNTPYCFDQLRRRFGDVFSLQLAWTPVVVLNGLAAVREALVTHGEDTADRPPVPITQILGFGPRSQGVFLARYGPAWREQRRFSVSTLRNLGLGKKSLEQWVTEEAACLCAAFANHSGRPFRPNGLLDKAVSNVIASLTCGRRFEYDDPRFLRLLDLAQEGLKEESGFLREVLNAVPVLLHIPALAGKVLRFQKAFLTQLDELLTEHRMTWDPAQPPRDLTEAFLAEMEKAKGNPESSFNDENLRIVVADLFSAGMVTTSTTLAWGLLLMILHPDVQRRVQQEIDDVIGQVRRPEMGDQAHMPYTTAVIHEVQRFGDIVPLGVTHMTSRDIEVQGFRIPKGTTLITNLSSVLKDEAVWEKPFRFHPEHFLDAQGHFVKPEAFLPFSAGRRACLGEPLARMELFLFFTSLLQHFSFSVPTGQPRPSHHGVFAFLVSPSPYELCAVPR
Cytochrome P450 1A2 (Homo sapiens), sequence (P05177 whole entry, looked up): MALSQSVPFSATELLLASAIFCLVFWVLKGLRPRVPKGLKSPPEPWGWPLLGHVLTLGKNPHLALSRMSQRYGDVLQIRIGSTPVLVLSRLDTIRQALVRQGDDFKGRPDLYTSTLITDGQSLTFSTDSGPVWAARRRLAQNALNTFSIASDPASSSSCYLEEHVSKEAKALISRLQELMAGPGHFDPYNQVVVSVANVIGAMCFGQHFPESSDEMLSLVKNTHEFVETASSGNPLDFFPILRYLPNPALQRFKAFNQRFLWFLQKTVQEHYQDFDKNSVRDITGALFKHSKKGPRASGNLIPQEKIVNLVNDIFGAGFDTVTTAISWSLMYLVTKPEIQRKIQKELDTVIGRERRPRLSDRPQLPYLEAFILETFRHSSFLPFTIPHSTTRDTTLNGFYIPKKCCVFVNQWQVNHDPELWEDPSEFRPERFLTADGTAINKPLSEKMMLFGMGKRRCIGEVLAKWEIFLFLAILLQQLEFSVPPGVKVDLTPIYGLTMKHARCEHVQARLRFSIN
Cytochrome P450 2C9 (Homo sapiens), sequence (P11712 whole entry, looked up): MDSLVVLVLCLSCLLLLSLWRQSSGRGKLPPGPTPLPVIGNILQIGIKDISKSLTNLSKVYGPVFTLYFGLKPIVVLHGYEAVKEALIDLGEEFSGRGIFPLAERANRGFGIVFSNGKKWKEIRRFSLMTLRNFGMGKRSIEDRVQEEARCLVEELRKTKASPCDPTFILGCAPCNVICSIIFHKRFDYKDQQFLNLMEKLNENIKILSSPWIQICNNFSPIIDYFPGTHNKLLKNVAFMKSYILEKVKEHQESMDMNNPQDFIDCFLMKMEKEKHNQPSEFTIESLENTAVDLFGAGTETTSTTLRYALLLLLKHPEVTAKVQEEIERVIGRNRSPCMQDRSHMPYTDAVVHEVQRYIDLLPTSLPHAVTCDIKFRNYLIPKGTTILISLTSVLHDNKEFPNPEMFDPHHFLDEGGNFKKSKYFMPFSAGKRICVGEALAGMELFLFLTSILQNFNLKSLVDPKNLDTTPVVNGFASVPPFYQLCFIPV

In the case of `Cc1nc2n(c(=O)c1CCN1CCC(C(=O)c3ccc(F)cc3)CC1)CCS2`, the Potency entry in assay [1] and in assay [3] was “inactive” in each case. Besides, the Potency in assay [2] was 0.49 µM (active); in assay [4] it was 9.52 µM (active).

In the case of `CNC(=O)C(c1ccccc1)c1ccccc1`, the Potency result in assay [1], in assay [2], in assay [4] and in assay [5] was “inactive” in each case. Further, the Potency in assay [3] is 20 µM (active).

Consider `C[C@H](CCC(=O)O)[C@H]1CC[C@H]2[C@@H]3[C@H](O)C[C@@H]4C[C@H](O)CC[C@]4(C)[C@H]3C[C@H](O)[C@]12C`, for which the Potency entry in assay [1], in assay [2], in assay [6], in assay [7], in assay [4] and in assay [5] was “inactive” throughout.

For the compound `CCNC(=O)NCCCOc1cccc(CN2CCCCC2)c1`, the results for the Potency in assay [1] and in assay [2] were 29.8 µM (active) and 13.8 µM (active), respectively. The Potency result in assay [3], in assay [7] and in assay [4] was “inactive” each time.

Regarding `COCCOCCOCCOC`, the Potency entry in assay [1], in assay [2], in assay [3], in assay [7], in assay [4] and in assay [5] was “inactive” throughout.

With `Cc1ccccc1OCC1CO1` (stereo not given), the Potency entry in assay [1], in assay [2], in assay [6], in assay [7], in assay [4] and in assay [5] was “inactive” throughout.

Turning to `C=CCOCC(O)CCl` (stereo not given), the Potency result in assay [1], in assay [2], in assay [4] and in assay [5] was “inactive” each time.

As for `CCCCC/C=C/CC(=O)OC`, the Potency result in assay [1], in assay [2], in assay [6], in assay [4] and in assay [5] was “inactive” throughout.

Take `CCOc1ccc(NC(=O)OC(C)C)cc1OCC`: the Potency in assay [1] was 48.6 µM (active); in assay [3], 71 µM (active); in assay [7], 5.03 µM (active). Also, the Potency result in assay [6], in assay [4] and in assay [5] was “inactive” throughout.

For the compound `CCCCC(=O)N(C)C`, the Potency entry in assay [1], in assay [2], in assay [6], in assay [7], in assay [4] and in assay [5] was “inactive” throughout.

Regarding `CC(C)COC(=O)/C=C/c1ccccc1`, the Potency result in assay [1], in assay [2] and in assay [5] was “inactive” each time. Also, the Potency in assay [7] was 28.3 µM (active).

As to `CCCCC(C)C(=O)O` (stereo not given), the Potency entry in assay [1], in assay [2], in assay [4] and in assay [5] was “inactive” in each case. The Potency in assay [7] is 39.9 µM (active).

With `CCCCCCCCOC(C)=O`, the Potency result in assay [1], in assay [2], in assay [6], in assay [7] and in assay [5] was “inactive” in each case.

With `Cc1nc([N+](=O)[O-])cn1-c1ccc([N+](=O)[O-])cc1`, the Potency entry in assay [1], in assay [3], in assay [6], in assay [7], in assay [4] and in assay [5] was “inactive” throughout.

On to `NS(=O)(=O)c1ccccc1OC(F)(F)F`, for which the Potency result in assay [1], in assay [2], in assay [6], in assay [4] and in assay [5] was “inactive” throughout.

As to `CC1(N)CCC(C(C)(C)N)CC1` (stereo not given), the Potency result in assay [1], in assay [6], in assay [7] and in assay [5] was “inactive” in each case. Further, the Potency in assay [2] was 20 µM (active).

For the compound `O=S1(=O)CCCC1`, the Potency entry in assay [1], in assay [2], in assay [6], in assay [4] and in assay [5] was “inactive” each time. In assay [7], the Potency was 40.2 µM (active).

Take `CCN(CC)C(=O)C1CN2CCc3cc(OC)c(OC)cc3C2CC1OC(C)=O` (stereo not given): the Potency result in assay [1], in assay [3], in assay [6] and in assay [7] was “inactive” throughout.

Turning to `COc1ccc(OC)c(NC(=O)CC(C)=O)c1`, the Potency in assay [1] was 54.5 µM (active); in assay [2], 31.7 µM (active); in assay [6] it was 31.7 µM (active); in assay [7], 15.9 µM (active); in assay [5] it was 22.4 µM (active). For the same compound, the Potency entry in assay [4] is “inactive”.

`Nc1cc(C(=O)O)ccc1Cl`: the Potency entry in assay [1], in assay [2], in assay [6], in assay [7], in assay [4] and in assay [5] was “inactive” in each case.

In the case of `CN(C)CCCNCCC#N`, the Potency result in assay [1], in assay [2], in assay [6], in assay [4] and in assay [5] was “inactive” throughout.

For the compound `CCCC(C)CC` (stereo not given), the Potency entry in assay [1], in assay [2], in assay [6] and in assay [5] was “inactive” throughout. In addition, in assay [7], the Potency was 35 µM (active).

As for `C=CCOc1c(Br)cc(Br)cc1Br`, the Potency result in assay [1] and in assay [4] was “inactive” each time. The Potency in assay [3] was 7.96 µM (active); in assay [6], 8.94 µM (active); in assay [7], 2.83 µM (active).

Regarding `COC(OC)C(C)c1ccccc1` (stereo not given), the Potency entry in assay [1], in assay [2], in assay [6], in assay [4] and in assay [5] was “inactive” throughout.
